This passage reports Potency results from PubChem BioAssay (NCATS).

Each structure is given as a SMILES string. Records with an inconclusive call do not appear. Calls of active or inactive are those of the source. The call rests on the fitted dose curve.
Potency means the concentration at half of the fitted maximal effect.

The nature of the experiment: Cell Viability - MRC5 (AID 434).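 Further: potency reflects cytotoxicity seen as loss of intracellular ATP.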 The conditions noted are these: MRC5 lung fibroblast viability, qHTS. An excerpt:
NIH Chemical Genomics Center [NCGC]
NIH Molecular Libraries Screening Centers Network [MLSCN]
National Institutes of Environmental Health Sciences [NIEHS]
National Toxicology Program [NTP]
We have developed a 1536-well cell-based assay for quantitative high throughput screening (qHTS) against a number of cell lines to determine in vitro cytotoxicity of small molecules. This particular assay uses the MRC5 cell line which is derived from normal human lung fibroblasts.
NCGC Assay Protocol Summary:
The CellTiter-Glo luminescent cell viability assay (Promega) is a homogeneous method to measure the number of viable cells in culture. The end point readout of this assay is based on quantitation of intracellular ATP, an indicator of metabolic activity, using the luciferase reaction. Luciferase catalyzes the oxidation of beetle Luciferin to oxyluciferin and light in the presence of ATP. The luminescent signal is proportional to amount of ATP present.
Using the CellTiter-Glo luminescent cell viability assay, the amount of cellular ATP was measured in the MRC5 cell line with complete culture medium following compound treatment for 40 hours. The assay was performed in opaque white Kalypsys 1536-well plates. In the screen, tamoxifen and doxorubicin were used as positive controls. Library compounds were measured for their ability to cause acute toxicity in the cell line, as reflected by a decrease in intracellular ATP levels, in a concentration-dependent manner. Data were normalized to the controls for basal activity (DMSO only) and 100% inhibition (100 uM tamoxifen). AC50 values were determined from concentration-response data modeled with the standard Hill equation.
qHTS protocol for CellTiter Glo MRC5 cellular assay
[Step] [Parameter] [Value] [Description]
1. Reagent; 5 uL; 1500 MRC5 cells/well
2. Time; 5 hr; 37 °C incubation
4. Controls; 23 nL; Tamoxifen 0.34 uM to 100 uM & Doxorubicin 0.02 nM to 100 uM
5. Time; 40 hr; 37 °C incubation
6. Reagent; 5 uL; CellTiter Glo reagent
7. Time; 20 min; Room Temperature
8. Detection; Luminescence; Viewlux plate reader
Keywords: cell viability, cytotoxicity, MRC5 cell line, luminescence, NTPHTS, NTPHTS_NCGC, NIEHS, EPA, DSSTox, MLSMR, MLSCN, NIH Roadmap, qHTS, NCGC
`NCC(O)c1ccc(O)cc1` (stereo not given): the Potency was > 92 µM (inactive).

As for `CNCC(O)c1ccc(O)cc1` (stereo not given), the Potency was > 92 µM (inactive).

In the case of `OCCOc1ccccc1`, the Potency is > 92 µM (inactive).

Regarding `Clc1ccc(COC(Cn2ccnc2)c2ccc(Cl)cc2Cl)cc1` (stereo not given), the Potency was 95 µM (inactive).

For `Oc1ccccc1-c1ccccc1`, the Potency was > 92 µM (inactive).

With `CCCC(C)(COC(N)=O)COC(=O)NC(C)C` (stereo not given), the Potency was > 92 µM (inactive).

As to `C[C@]12C/C(=C/O)C(=O)C[C@@H]1CC[C@@H]1[C@@H]2CC[C@@]2(C)[C@H]1CC[C@]2(C)O`, the Potency was > 92 µM (inactive).

For `c1ccc2c(c1)Nc1ccccc1S2`, the Potency was > 92 µM (inactive).

For the molecule `CCOP(=S)(OCC)Oc1cc(C)nc(C(C)C)n1`, the Potency is > 92 µM (inactive).

Turning to `Oc1cccc2cccnc12`, the Potency was > 92 µM (inactive).
